Tau fibril FP: tau fibrillization inhibition (FP). P10636. K18 P301L tau heparin fibrillization, Alexa594 FP, 6 h. Potency, µM (series often up to 57.7 µM), for inactives: at the highest dose activity, negative = inhibition, most hits filed as inhibitors. 0.39% of 280,000 active. AID 1468; note: nearly all actives have a fitted effect of over 55% in size
Target sequence (P10636 561-689 P618L limits assumed): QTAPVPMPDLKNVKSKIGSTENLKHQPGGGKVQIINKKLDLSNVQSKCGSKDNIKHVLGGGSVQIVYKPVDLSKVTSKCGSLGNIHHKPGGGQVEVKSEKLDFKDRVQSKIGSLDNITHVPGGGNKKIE
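Steps: dispense K18 P301L tau (15 uM plus 0.24 uM Alexa 594 tracer, final) in pH 7 sodium acetate; add compound; add heparin (20 uM final); incubate 6 hr, 37 C; add ThT (30 uM final); after 1 hr ambient, read FP.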
RGS12 GoLoco inh: blocks human Gai1 binding to RGS12 GoLoco peptide, red readout. P63096. Gai1:RGS12 GoLoco peptide FP, rhodamine, 10 min. Potency, µM (doses to about 61.6 µM), for the others: top-dose activity, negative = inhibition, most hits filed as inhibitors. 0.44% of 230,000 active; active = well fitted inhibition curve with a large enough effect, not every such curve was filed as active; inactive = no such curve, though single readings can be large or run the other way; note: nearly all actives have a fitted effect of over 30% in size
Target sequence (P63096 whole entry, looked up): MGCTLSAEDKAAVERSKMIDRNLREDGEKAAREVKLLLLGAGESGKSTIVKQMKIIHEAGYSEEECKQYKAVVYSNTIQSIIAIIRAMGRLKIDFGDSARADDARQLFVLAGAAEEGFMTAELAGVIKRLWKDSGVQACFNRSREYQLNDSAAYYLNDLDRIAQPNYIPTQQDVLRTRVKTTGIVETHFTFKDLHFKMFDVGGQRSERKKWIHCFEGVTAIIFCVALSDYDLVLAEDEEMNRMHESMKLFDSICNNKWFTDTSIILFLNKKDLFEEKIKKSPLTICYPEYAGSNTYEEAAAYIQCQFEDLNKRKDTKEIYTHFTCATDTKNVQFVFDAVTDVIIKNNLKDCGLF
TR SRC2 fluor cs: Texas Red fluorescence interference in TRb-SRC2 counter-screen; Potency, µM (doses to about 106 µM), for inactives: at the top dose fluorescence change, negative = quenching; AID 1479; TRb/SRC2 Texas Red total fluorescence interference; 0.29% of 280,000 active; active = well fitted curve in either direction with a large enough effect; inconclusive = small, poorly fitted or top-dose-only effect
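Human TRβ ligand-binding domain (0.6 uM) and Texas Red SRC2 peptide (20 nM) in Tris buffer with 1 uM T3 and 5% DMSO were incubated with pinned compound for 5 hr at ambient temperature. Total fluorescence was computed as S + 2P (555/632 nm).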
Tau fibril ThT: tau fibrillization inhibition (ThT binding) | P10636 | recombinant tau K18 P301L, heparin-induced fibrillization, ThT fluorescence | Potency, µM (series often up to 57.4 µM), for the others: top-dose activity, negative = inhibition, usual class: inhibitors | 2.1% of 270,000 active | AID 1460; note: nearly all actives have a fitted effect of over 55% in size
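Heparin-induced (20 uM) aggregation of recombinant human K18 P301L tau, 15 uM unlabeled with 0.24 uM labeled, pH 7 acetate buffer, 6 hr at 37 C with compound. Fibrils quantified by 30 uM ThT fluorescence after 1 hr ambient incubation.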
TRb-SRC2 inh: disrupts binding of human TR beta to SRC2; AID 1469; Potency, µM (series often up to 106 µM), without a hit: top-dose activity change, negative = inhibition, hits mostly inhibitors; P10828; 0.065% of 280,000 active; TRbeta-SRC2 peptide binding, fluorescence polarization; receptor liganded with 1 µM T3;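 note: plate controls were bound peptide for no effect and peptide without receptor for full effect; nearly all actives have a fitted effect of over 50% in size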
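Fluorescence polarization of 20 nM Texas Red SRC2 peptide with 0.6 uM human TRb ligand-binding domain, in Tris buffer with 1uM T3 and 5% DMSO. Incubated 5 hr ambient; normalized to unbound and bound controls.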
Tau fluor cs: counter-screen for tau fibril formation inhibitors; AID 1463; 0.93% of 280,000 active; Potency, µM (series often up to 57.7 µM), for inactives: at the top dose activity change, negative = decrease; tau K18 P301L (four-repeat tau fragment) Alexa594 fluorescence, heparin fibrillization; note: nearly all actives have a fitted effect of over 55% in size
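Human K18 P301L tau (15 uM unlabeled plus 0.24 uM Alexa 594-labeled, final) in 100 mM sodium acetate pH 7 was mixed with compound and 20 uM heparin and incubated 6 hr at 37 C.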
An asterisk follows results filed as active; ? = inconclusive; / = no result given; [ ] = dose if it differs, or a comment. This is a sample that favours compounds with a hit; in the whole collection about 3.2% have one here. Unless noted, calls come from the whole dose curve; as a rule, active = well fitted curve in the direction sought with a large enough effect; inconclusive = small, poorly fitted or top-dose-only effect, or another doubt; inactive = no such curve, though single readings can be large; an effect the other way counts as inactive or inconclusive. Unless noted, % is set by controls: 0 for no effect and ±100 for the full control effect; potency is the fitted concentration of half-maximal effect.

SMILES	Tau fibril FP	RGS12 GoLoco inh	TR SRC2 fluor cs	Tau fibril ThT	TRb-SRC2 inh	Tau fluor cs
Cc1ccc(Cl)cc1Nc1nc(-c2sc(NC(=O)c3ccccc3)nc2C)cs1	3%	20%	11%[53 µM]	?	-12%[53 µM]	?
Cc1nc(-c2ccc(S(=O)(=O)NCc3ccc(F)cc3)cc2)co1	-5%	/	-4%	4%	-1%	-3%
CCc1ccc(CNC(=O)c2c(C)oc3ncn(CC(C)C)c(=O)c23)cc1	1%	/	-21%	-9%	-3%	-26%
O=C(c1ccc(Cl)cc1)c1ccc(Cl)cc1	/	/	-1%[201 µM]	/	0%[201 µM]	/
COc1cccc(Nc2nc(-c3sc(NC(=O)c4ccco4)nc3C)cs2)c1	?	49%	3%	10µM*	10%	?
COc1ccc(/C=C2\CCn3c2nc2cc(C(=O)O)ccc2c3=O)cc1O	7%	2%	0.32µM*[quencher]	-3%	?	-6%
O=C1C2CCCCC2C(=O)N1Cc1ccccc1 (configuration not stated)	-15%	17%	-5%	-3%	-4%	-3%
COn1c(C)c(C(C)=O)c2c3nonc3ccc21	?	-19%	-1%	14µM*	-2%	-15%
COc1cccc(Nc2nc(-c3sc(N)nc3C)cs2)c1	-6%	18%	1%	11µM*	8%	14µM*[quencher]
CCCCCn1ccc(=N)cc1	4%	13µM*	1%	4%	7%	3%
CS(=O)(=O)N1CCC2(CC1)CN(c1ccc(-c3ccccc3)cc1)C2	/	-6%	/	/	/	/
C=CCN(c1ccccc1OC)S(=O)(=O)c1cccc(C(=O)OCC(=O)c2c[nH]c3ccccc23)c1	16µM*	0%	-1%	5%	7%	?
COc1ccc(C2=C/C(=C\c3ccc(OC(C)=O)cc3)C(=O)O2)cc1	14%	4%	-4%	?	3%	-21%
COc1ccc(OC)c(C2=Nn3c(nnc3-c3ccccc3O)SC2)c1	/	/	0%	/	-2%	/
COc1ccc2c(CNC3CCCCCC3)c(C(=O)O)n(Cc3ccccc3F)c2c1	4%	/	-1%	-4%	-6%	-6%
Cc1cc(N)ccc1N=Nc1c(C)n(C)n(-c2ccccc2)c1=O	5%	8%	1%	?	8%	-15%
S=C(Nc1ccc(Cl)cc1)NC1CCCCC1	-4%	-4%	0%	-10%	-1%	-30%
CCCC[C@@H]1C[C@H]1C(NC(=O)c1cccs1)c1ccc(Cl)cc1 (some centres not stated)	-1%	6%	3%	?	2%	-22%
O=C(CNC(=O)c1ccccc1F)OCc1nc2ccccc2s1	0%	12%	-2%	-10%	-1%	1%
Cc1nn(-c2ccccc2)c(Cl)c1/C=C1\SC(=S)N(C)C1=O	?	-11%	-1%	?	1%	-30%
CC(=O)N1C(=O)C2(C(C#N)=C(N)Oc3c2c(C)nn3-c2ccccc2)c2ccccc21 (configuration not stated)	?	-6%	-1%	28µM*	-4%	?
CCN(CC)c1ccc(/C=C2/C(=O)c3ccc(C(=O)O)cc3C2=O)cc1	?	26%	?	3.2µM*	29%	-11%
COc1ccc(-c2cnnc(N/N=C/c3ccc(O)c(O)c3)n2)cc1	?	-6%	-7%	2.5µM*	13%	?
Cc1cc(C)c2nc(NNC(=O)c3ccc(S(=O)(=O)N4CCCCC4)cc3)sc2c1	?	-12%	-1%	22µM*	8%	?
CC1=CCC(C(C)(C)O)CC1 (configuration not stated)	/	-11%	3%[201 µM]	/	10%[201 µM]	/
SMILES	Tau fibril FP	RGS12 GoLoco inh	TR SRC2 fluor cs	Tau fibril ThT	TRb-SRC2 inh	Tau fluor cs
CCCC(C)C(=O)Nc1nc(C)c(-c2csc(Nc3ccccc3OC)n2)s1 (configuration not stated)	?	20%	1%	?	13%	?
Cc1cccc(NS(=O)(=O)c2cc(NC(=O)CC(=O)c3ccc([N+](=O)[O-])cc3)ccc2C)c1	-6%	18%	-4%	?	-8%	7.9µM*[quencher]
Cc1cccnc1Nc1nc(-c2ccc(O)c(O)c2)cs1	-2%	30%	-9%	7.9µM*	1%	13µM*[quencher]
C#CCCOC(=O)N1C2=NC(C(=O)OC)=C(C(=O)OC)[C@@H]3N(CC#CC)c4ccccc4[C@]23C[C@H]1C(=O)OC	0%[11.6 µM]	8%[14.2 µM]	3%[11.2 µM]	-4%[11.5 µM]	8%[11.2 µM]	-5%[11.6 µM]
COc1cc(/C=C(\C#N)c2nc3c(s2)CCCC3)ccc1O	4%	122%	-4%	11µM*	-20%	14µM*[quencher]
Cc1cccc(Cn2c(C(=O)OC(C)C)cc3c2ccn3C)c1	?	6%	-1%	35µM*	?	?
CC(=O)N1CCc2nc3sc(C(=O)c4ccc(F)cc4)c(N)c3c(C(F)(F)F)c2C1	8%	/	-5%	4.5µM*	-6%	-14%
Nc1[nH]nc2c1NN(c1ccc(Cl)cc1Cl)N2	?	1%	-6%	3.5µM*	-9%	?
CC[C@H](C)[C@H](NC(=O)CNC(=O)[C@H](CCCNC(=N)N)NC(=O)[C@H](CO)NC(=O)[C@H](C)NC(=O)[C@H](Cc1ccc(O)cc1)NC(=O)[C@H](Cc1c[nH]c2ccccc12)NC(=O)[C@H](C)NC(=O)[C@@H]1CCCN1C(=O)[C@H](CC(N)=O)NC(=O)[C@@H](NC(=O)[C@H](CC(=O)O)NC(=O)[C@@H]1CCCN1C(=O)[C@@H](N)[C@@H](C)O)[C@@H](C)CC)C(=O)N[C@@H](CCCNC(=N)N)C(=O)N1CCC[C@H]1C(=O)N[C@H](C(=O)NCC(=O)N[C@@H](CCCNC(=N)N)C(=O)N[C@@H](Cc1ccccc1)C(N)=O)C(C)C	/	/	-6%	/	-2%	/
NC(=O)c1csc(-c2ccncc2)n1	-12%	4%	0%	-4%	-15%	-6%
CN(C)c1ccc(NC(=O)c2sc(SCC(=O)Nc3ccc(Br)cc3)nc2N)cc1	13%	-6%	0%	?	6%	-15%
CCN(C(=O)Cn1nc(Cc2ccncc2)c2ccccc2c1=O)c1cccc(C(F)(F)F)c1	-1%	/	0%	3%	-3%	1%
CCOc1cc(Br)c(Br)c(C=Nc2ccc(NC(C)=O)cc2)c1O	-3%	1%	1%	6.3µM*	-4%	-12%
COc1ccc2cc(CNc3ccccc3)c(=O)n(CC(=O)Nc3ccc(C(C)=O)cc3)c2c1	-8%	/	-2%	5%	2%	13µM*[quencher]
COc1ccc(CC(=O)Nc2sc3c(c2C(=O)Nc2cccc(Cl)c2)CCCCC3)cc1	-3%	/	-6%	-3%	0%	-12%
Clc1ccc(/C=N/NC2=Nc3cccc4cccc2c34)cc1	12%	60%	3%	2.8µM*	-3%	-23%
Oc1ccccc1-c1nc(-c2cccs2)c(-c2cccs2)[nH]1	?	/	-2%	14µM*	4%	4.5µM*[quencher]
CC(C)c1ccc(NC(=O)c2cc(S(=O)(=O)NC3CCCCC3)ccc2F)cc1	2%	/	-2%	0%	18%	-24%

Screening results: PubChem BioAssay, National Center for Advancing Translational Sciences (NCATS)
